Experimental findings from PubChem BioAssay (EPA / NIEHS) are described below.

For orientation: AC50 means the midpoint of the concentration-response curve, whichever way the signal moves.

Active and inactive are the calls of the source. The calls were made as follows: active = hit-call score of the fitted dose curve at least 0.9, where 1 is the maximum; inactive = score below 0.9.

The assay can be described thus: ATG_TA_CIS: Attagene CIS-FACTORIAL HepG2 Assay for human TA Basal Promoter (AID 2282964). As to conditions: HepG2 Attagene CIS-factorial TA basal promoter reporter; actives raise or lower the signal. As to the method: ATG_CIS is a cell-based, multiplexed-readout assay that uses HepG2, a human liver cell line, with measurements taken at 24 hours after chemical dosing in a 24-well plate.ATG_TA_CIS is one of 52 assay component(s) measured or calculated from the ATG_CIS assay. It is designed to make measurements of mRNA induction, a form of inducible reporter, as detected with fluorescence intensity signals by Reverse transcription polymerase chain reaction (RT-PCR) and Capillary electrophoresis technology.Data from the assay component ATG_TA_CIS was analyzed into 1 assay endpoint. This assay endpoint, ATG_TA_CIS, was analyzed with bidirectional fitting relative to DMSO as the negative control and baseline of activity. Using a type of inducible reporter, measures of mRNA for gain or loss-of-signal activity can be used to understand the background control at the transcription factor-level as they relate to the gene . Furthermore, this assay endpoint can be referred to as a secondary readout, because this assay has produced multiple assay endpoints where this one serves a background control function. To generalize the intended target to other relatable targets, this assay endpoint is annotated to the background measurement intended target family, where the subfamily is internal marker.
Human liver HepG2 cells are transiently transfected with multiple reporter transcription units (MRTUs) in 6-well plates using FuGene 6 reagent (Roche; 3 ml FuGene/1 mg DNA). The MRTU constructs are regulated by a cis-regulating element (promoter). […] A major difference between the CIS and TRANS system is that in CIS activities of endogenous TFs are measured, whereas the TRANS assay evaluates changes in activities of exogenous, chimeric NR-Gal4 proteins. […] At the end of 24 hour incubation, total RNA was isolated using TriZol reagent (Invitrogen). The isolated RNA is then reverse-transcribed using oligo(dT) primer and Mo-MLV reverse transcriptase (Invitrogen) with DNAse I (Ambion) treatment for 30 min. The one-tenth of the produced cDNA was amplified by PCR using Taq DNA polymerase (Invitrogen) and two reporter sequence-specific primers. The PCR products were fluorescently labeled by primer extension with 6-arboxyfluorescein (6-FAM) 5'-labeled reporter sequence-specific primer (2 min at 95 C, 20 s at 68 C and 10 min at 72 C) and these products were digested with 5U of HpaI (New England Biolabs) for 2h at 37 C. The fragments were purified using Qiaquick PCR columns (Qiagen), analyzed on an ABI 3130xL genetic analyzer (Applied Biosystems) with peak positions identified by using a set of X-rhodamine (ROX)-labeled MapMarker1000 molecular weight standards (BioVentures). The raw capillary electrophoresis data was processed using Attagraph software (Attagene).
Turning to `C=CCc1ccc(OC)cc1`, the compound was called inactive.

On to `CCc1ccccc1C`, for which the result was inactive. Still for that read-out and setting: in the case of `COP(=O)(OC)OC` it was “inactive”. Same read-out and setting: in the case of `Cc1ccc2ccccc2c1C` it was “inactive”; in that of `O=C(Cc1ccccc1)c1ccccc1`, “inactive”; in that of `CCC[CH2][Sn]([CH2]CCC)([CH2]CCC)[O]C(=O)c1ccccc1`, “inactive”. Regarding `COP(=O)(OC)O/C(=C\Cl)c1cc(Cl)c(Cl)cc1Cl`, the AC50 is 73.4 µM (active). As for `ClCC(Cl)CCl`, the call was inactive. The same measure, in the same setting: in the case of `Clc1ccc(COC(Cn2ccnc2)c2ccc(Cl)cc2Cl)cc1` (stereo not given) it was “inactive”; in that of `O=C(CCl)CCl`, “inactive”; in that of `CCN1CCC2(CC1)COc1cc3c(cc12)N(C(=O)c1ccc(-c2ccc(-c4nnc(C)o4)cc2C)cc1)CC3`, “inactive”. On the same count and under the same terms, in the case of `CCC(=O)C(CC(C)N(C)C)(c1ccccc1)c1ccccc1` (stereo not given) it was “inactive”; in that of `CC1CN1P(=O)(N1CC1C)N1CC1C` (stereo not given), “inactive”; in that of `Cl/C=C\C[N+]12CN3CN(CN(C3)C1)C2`, “inactive”. Still for that read-out and setting: in the case of `N#CCCO` it was “inactive”; in that of `CC(=[OH+])/C=C(/C)[O-].CC(=[OH+])/C=C(/C)[O-].CC(=[OH+])/C=C(/C)[O-].[Al]`, “inactive”; in that of `OCC(O)CCl` (stereo not given), “inactive”. For the compound `Nc1ccc(N=Nc2ccc(-c3ccc(N=Nc4c(S(=O)(=O)O)cc5cc(S(=O)(=O)O)c(N=Nc6ccccc6)c(O)c5c4N)cc3)cc2)c(N)c1`, the compound was called inactive.

On to `O=C(OC1CCCCC1)c1ccccc1C(=O)OC1CCCCC1`, for which the half-maximal activity concentration (AC50) was 29.1 µM (active).

With `COc1ccc(C=O)cc1OC`, the compound was called inactive. On the same count and under the same terms, in the case of `CC(C)c1ccc(CO)cc1` it was “inactive”; in that of `CC(C)(c1ccccc1)c1ccc(O)c(C(C)(C)c2ccccc2)c1`, “inactive”; in that of `CCNc1nc(NC(C)(C)C)nc(SC)n1`, “inactive”.

Take `ClC1=C(Cl)[C@]2(Cl)[C@@H]3[C@@H](Cl)[C@@H](Cl)C[C@@H]3[C@@]1(Cl)C2(Cl)Cl`: the compound was classed as inactive.

Take `Nc1cccc2ccccc12`: the result was inactive. In the case of `CC(C)(c1ccc(OCC2CO2)cc1)c1ccc(OCC2CO2)cc1` (stereo not given), the AC50 was 33.4 µM (active). For `CN(C)N=O`, the outcome was inactive. Still for that read-out and setting: the value for `Nc1cccc(Cl)c1` was “inactive”; that for `CC(=O)C(Cl)C(=O)N(C)C` (stereo not given) was “inactive”. Same read-out and setting: in the case of `CCC1(c2ccc(N)cc2)CCC(=O)NC1=O` (stereo not given) it was “inactive”; in that of `C=CC(=O)N(C)C`, “inactive”. For `C=CC(=O)OCCCCCC(C)C`, the result was inactive. Take `O=C(O)C(F)(F)C(F)(F)C(F)(F)C(F)(F)C(F)(F)C(F)(F)F`: the call was inactive. The same measure, in the same setting: the value for `O=C1C2(Cl)C3(Cl)C4(Cl)C(Cl)(Cl)C5(Cl)C3(Cl)C1(Cl)C5(Cl)C24Cl` (stereo not given) was “inactive”.

In the case of `CCOP(OCC)OCC`, the outcome was inactive. Same read-out and setting: in the case of `CC(C)c1cccc(C(C)C)c1O` it was “inactive”.

As for `ClCc1cccnc1`, the compound was classed as inactive. Still for that read-out and setting: the value for `CCC[CH2][Sn]([Cl])([Cl])[Cl]` was “inactive”. Still for that read-out and setting: in the case of `Cc1cc(Cl)ccc1O[C@H](C)C(=O)O` it was “inactive”. Same read-out and setting: the value for `CCC(=O)c1ccccc1` was “inactive”.
